Measured values published in PubChem BioAssay (NCI).
This is part of a sample that, as a whole, favours compounds with a hit. Of some 83,000 tested, about 20% had one in any assay.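 Note: values are percent growth. 100 is the growth of untreated cells, values between 100 and 0 indicate rising inhibition; between -100 and 0 indicates cell death.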 Unmarked numbers belong to inactive results. Activity calls are given as the source filed them. How the source made its calls: active means growth percent below 10; inactive means the rest.

How the values were obtained:
Experiment in all cases: NCI-60 one-dose screen, 48 h (100 = growth as untreated, 0 = no growth, -100 = all killed)
Conditions in all cases: 10 µM unless noted
[1] = test system: SK-MEL-2 melanoma
[2] = test system: EKVX NSCLC
[3] = test system: SN12C renal
[4] = test system: UO-31 renal
[5] = test system: TK-10 renal
[6] = test system: ACHN renal
[7] = test system: CAKI-1 renal
[8] = test system: A498 renal
[9] = test system: CCRF-CEM leukemia
[10] = test system: MOLT-4 leukemia
[11] = test system: SR leukemia
[12] = test system: RPMI-8226 leukemia
[13] = test system: OVCAR-8 ovarian
[14] = test system: OVCAR-5 ovarian
[15] = test system: OVCAR-4 ovarian
[16] = test system: SK-OV-3 ovarian
[17] = test system: IGROV1 ovarian
[18] = test system: OVCAR-3 ovarian
[19] = test system: HS 578T breast
[20] = test system: NCI/ADR-RES ovarian

Row | SMILES | growth [1] | growth [2] | growth [3] | growth [4] | growth [5] | growth [6] | growth [7] | growth [8] | growth [9] | growth [10] | growth [11] | growth [12] | growth [13] | growth [14] | growth [15] | growth [16] | growth [17] | growth [18] | growth [19] | growth [20]
1 | O=S(=O)(NCCNc1nccc(-c2c(-c3ccc(F)c(O)c3)nc3occn23)n1)c1ccccc1 | 17% | 81.6% | 48.8% | 35.2% | 121% | 33.9% | 44.1% | 103% | 38.5% | 47.8% | 20.2% | 33.7% | 53.7% | 101% | 85.8% | 68.6% | 43.9% | 77.1% | 54.4% | 109%
2 | OC1(c2ccc(Cl)c(C(F)(F)F)c2)CCN(CCCC(c2ccc(F)cc2)c2ccc(F)cc2)CC1 | -77.2% (active) | -9.88% (active) | -91.3% (active) | -65.7% (active) | -50.7% (active) | -86.8% (active) | -68.7% (active) | -92.5% (active) | -39% (active) | -25.8% (active) | -44.2% (active) | -22% (active) | -71.7% (active) | -46.9% (active) | -10.8% (active) | – | -57.2% (active) | -99.9% (active) | -47% (active) | -59.8% (active)
3 | O=S(=O)(NCCCNc1nccc(-c2c(-c3ccc(F)c(O)c3)nc3sccn23)n1)c1ccc(F)cc1 | -29.9% (active) | 30.6% | 4.8% (active) | -1.81% (active) | 27.6% | 6.06% (active) | 8.16% (active) | -10.9% (active) | -13.2% (active) | -3.88% (active) | -7.44% (active) | -47.7% (active) | -11.9% (active) | 24.4% | 3.86% (active) | 17.9% | 0.863% (active) | 20.8% | 3.15% (active) | 48.2%
4 | CN(C)Cc1c(-c2ccccc2)[nH]c2ccccc12 | 108% | 92.3% | 99.4% | 100% | 102% | 106% | 101% | 75.7% | 86.5% | 99.4% | 95.6% | 85.7% | 102% | 96.1% | 117% | 81.7% | 110% | 103% | 100% | 98.2%
5 | CCOC(=O)c1ccc(Nc2ccnc(SCC(=O)c3ccc(C#N)cc3)n2)cc1 | 71.1% | 73.4% | 73.8% | 48% | 90.4% | 80% | 57.1% | 50.2% | 17.5% | 16.3% | 54.1% | 20.4% | 22.8% | 107% | 65.2% | 101% | 79% | 79.1% | 92.1% | 41.5%
6 | C=C(C)[C@@H]1CC[C@]2(C(=O)NCCCN(CCC#N)CCC#N)CC[C@]3(C)[C@H](CC[C@@H]4[C@@]5(C)CCC(=O)C(C)(C)[C@@H]5CC[C@]43C)[C@@H]12 | 105% | 91% | 98.2% | 87.3% | 98.4% | 107% | 94.4% | 102% | 106% | 110% | 108% | 101% | 97.9% | 103% | 92.6% | 93% | 102% | 107% | 96.3% | 103%
7 | Cc1ccc(C2CC(c3cccc(Nc4ccncc4)c3)=NN2c2ccccc2)cc1 (configuration not stated) | -64.6% (active) | -51.9% (active) | -93.1% (active) | -100% (active) | -83.6% (active) | -99.8% (active) | -94.6% (active) | 30.7% | -24.5% (active) | -26.8% (active) | -13.3% (active) | -48.7% (active) | -50.7% (active) | -93.4% (active) | -86.5% (active) | -31.4% (active) | -92.7% (active) | -89.2% (active) | -57.5% (active) | -72.8% (active)
8 | COc1ccccc1N1CCN(C(=O)c2ccc3nc(NC(=O)c4ccc(NCCc5ccccc5)c([N+](=O)[O-])c4)sc3c2)CC1 | 93.4% | 89% | 77.2% | 60.1% | 110% | 90.6% | 73.4% | 79.6% | 77.6% | 95.4% | 3.74% (active) | 92.3% | 81.6% | 93.6% | 2.92% (active) | 92.4% | 91.8% | 70.3% | 48.5% | 89.6%
9 | O=C(Nc1ccc2ncnc(Nc3ccc(Oc4cccc(F)c4)c(Cl)c3)c2c1)c1ccc(CN2CCOCC2)cc1 | 59.1% | 30.4% | 39% | 20.3% | 53.6% | 17.5% | 24.4% | 53.9% | 2.89% (active) | -3.45% (active) | 18.6% | -16.4% (active) | 6.19% (active) | 75.5% | 20.3% | 18.5% | 0.971% (active) | 23.1% | 46.6% | 4.15% (active)
10 | C/C(=C(/c1ccccc1)c1ccc(OCC(O)CN2CCOCC2)cc1)c1ccccc1 (configuration not stated) | 98.9% | 96.6% | 88.3% | 73.7% | 94.3% | 98.8% | 80.1% | 91.6% | 80.4% | 61.5% | 47.2% | 75% | 88.5% | 87.2% | 89.3% | 91.3% | 96.2% | 90.4% | 90.8% | 93.2%
11 | CC[N+](CC)(CCCC(C)[N+]1(Cc2ccccc2)C(C)=CC=C1C)Cc1ccccc1 (configuration not stated) | 102% | 78.1% | 85.1% | 91.2% | 93.8% | 100% | 101% | 87.5% | 74.1% | 84% | 90.1% | 33.6% | 101% | 88.1% | 62.1% | 101% | 62.4% | 64% | – | 97.7%
12 | CCCCc1ccc(Nc2nnc(SCC(=O)NC(=O)NCC)s2)cc1 | 90.8% | 110% | 97% | 84.4% | 107% | 101% | 115% | 96.6% | 78.8% | 100% | 9.38% (active) | 85% | 74.1% | 96.8% | 104% | 195% | – | 104% | 60.6% | 103%
13 | c1cnc2nc3c(cc2c1)oc1ccccc13 | 101% | 102% | 94.8% | 68.3% | 107% | 93.3% | 80% | 69.3% | 90.9% | 92.8% | 80.7% | 94.1% | 100% | 105% | 103% | 121% | 97.2% | 115% | 102% | 100%
14 | COc1ccc(C(O)c2cc3c(N)c(C(=O)Nc4cccc(OC)c4)sc3nc2C)cc1 (configuration not stated) | 22.6% | 33.8% | 23.6% | 25% | 39.9% | 27% | 24.4% | -17% (active) | 7.53% (active) | 16.3% | 2.51% (active) | 6.06% (active) | 5.76% (active) | 23% | 36.5% | 19.5% | 15.4% | 0.638% (active) | 23.7% | 13.7%
15 | CC(C)(C)CC(C)(C)Nc1c(-c2ccc(C(F)(F)F)cc2)nc2cnccn12 | 91% | 79.4% | 86.1% | 64.1% | 102% | 87% | 75.4% | 83.8% | 85.8% | 68.5% | 59.8% | 62.9% | 89.2% | 102% | 79.4% | 82.7% | 67.4% | 84.8% | 102% | 81.9%
